Data on 5 compounds can be found in PubChem BioAssay.

Experiment [1] deals with PRMT1 (protein arginine N-methyltransferase 1). Kind of experiment: small molecules binding arginine methyltransferase PRMT1 – biochemical, small-molecule microarray, 635 nm fluorescence, primary screen (AID 1088).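 Note: binding of Prmt1 protein to compounds spotted on small-molecule microarray slides.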 To be noted: higher = more signal.
Experiment [2] in a line: growth effects on S. cerevisiae YJM789 – YJM789 clinical isolate, OD600, 24 h, basal, primary screen (AID 1089).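 Note: growth of clinical yeast isolate S. cerevisiae YJM 789 seeded 1000 cells per well; test concentration not given here.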 As to conditions: higher = more signal, called active from +8 up or from −8 down.
A short description of experiment [3]: S. pombe growth modifiers, basal conditions – strain 972, OD600, 24 h, no modulator, primary screen (AID 1090).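 Note: basal condition with compound alone and no growth modifier present; test concentration not given here.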 To be noted: S. pombe 972 growth, higher = more signal, called active from +8 up or from −8 down.
Experiment [4] in a line: budding yeast growth modifiers under rapamycin – strain BY4716, OD600, 96 h, primary screen (AID 1091). Note: test concentration not given here. As to conditions: S. cerevisiae BY4716 + rapamycin, higher = more signal, called active from +8 up or from −8 down.
The target in experiment [5] is Torsin-1A-interacting protein 2 (Homo sapiens) (UniProt Q8NFQ8). Kind of experiment: small molecules binding lysate-expressed LULL1 – cell lysate, human LULL1 lysate, 635/667 nm fluorescence, primary screen (AID 1092).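 Note: probe is lysate of COS7 cells overexpressing human LULL1; score merges per-feature 667 nm fluorescence with signal-to-noise.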 To be noted: small-molecule microarray, hLULL1 lysate binding, 635 nm fluorescence; higher = more signal.
Experiment [6] is described as follows: optical density change of DRC41 E. coli – strain DRC41, OD650, 24 h, E. coli filamentation project, primary screen (AID 1093).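 Note: MC1000 strain lacking acrAB efflux and sulA so SOS filamentation is blocked; test concentration not given here.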 As to conditions: E. coli DRC41 growth, higher = more signal, called active from +8 up or from −8 down.
The nature of experiment [7]: probe aLefty2 binding to arrayed compounds – biochemical, biotinylated probe, 635/667 nm fluorescence, primary screen (AID 1094).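 Note: score merges spot fluorescence near 667 nm with spot signal-to-noise ratio.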 As to conditions: small-molecule microarray, higher = more signal.
In experiment [8] the test system is Noggin (protein binding on small-molecule microarray). Kind of experiment: small molecules binding Noggin protein – biochemical, 635/667 nm fluorescence, primary screen (AID 1095).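 Note: score merges 667 nm feature fluorescence with signal to noise over triplicate slides.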 As to conditions: 635 nm fluorescence, higher = more signal.
The target in experiment [9] is Neurogenic locus notch homolog protein 3 (Homo sapiens) (UniProt Q9UM47). Kind of experiment: small molecules binding NOTCH3 protein – biochemical, 635/667 nm fluorescence, primary screen (AID 1096). As to conditions: small-molecule microarray, 635 nm fluorescence, higher = more signal.
Experiment [10] can be described thus: probe aEGFR binding to arrayed compounds – biochemical, biotinylated probe, 635/667 nm fluorescence, primary screen (AID 1097).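 Note: probe is a biotinylated anti-EGFR antibody binding compounds printed on slides; score combines fluorescence near 667 nm and signal to noise of each spot.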 To be noted: small-molecule microarray, higher = more signal.
The subject of experiment [11] is Plasmodium falciparum Sir2 (PF13_0152, Sir2A). Kind of experiment: Plasmodium falciparum Sir2A binding compounds – biochemical, small-molecule microarray, 635 nm fluorescence, primary screen (AID 1098).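 Note: score merges spot fluorescence intensity with its signal-to-noise ratio.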 To be noted: fluorescence 635 nm, higher = more signal.
A short description of experiment [12]: probe aDKK1 binding to arrayed compounds – biochemical, biotinylated probe, 635/667 nm fluorescence, primary screen (AID 1099).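 Note: score merges 667nm spot fluorescence with signal to noise across triplicate slides; reference of the scale not given here.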 As to conditions: small-molecule microarray, higher = more signal.
Experiment [13] is described as follows: probe aCHRDL2 binding to arrayed compounds – biochemical, biotinylated probe, 635/667 nm fluorescence, primary screen (AID 1100). To be noted: small-molecule microarray, higher = more signal.
The nature of experiment [14]: change in splice reporter luminescence, either direction, cell-based, HEK293, spliceosome inhibition project, primary screen (AID 1101).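 Note: HEK293 cells carrying a splicing-competent luciferase reporter gene; test concentration not given here.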 As to conditions: HEK293 splicing luciferase reporter, 24 h, higher = more signal, called active from +8 up or from −8 down. On the technique in general: Reporter assays use an easily measured gene product as a stand-in for the process of interest.

The target in experiment [15] is Fibroblast growth factor 10 (Homo sapiens) (UniProt O15520). Kind of experiment: compounds binding fibroblast growth factor 10 – biochemical, small-molecule microarray, 635 nm fluorescence, primary screen (AID 1102). To be noted: FGF10 binding, fluorescence 635 nm, higher = more signal.
The subject of experiment [16] is glycogen synthase kinase-3 (GSK3A per assay name; protocol says GSK3B). Kind of experiment: compounds binding glycogen synthase kinase-3 – biochemical, small-molecule microarray, 635 nm fluorescence, GSK3A, primary screen (AID 1103). Note: the record names both GSK3A and GSK3B. As to conditions: fluorescence 635 nm, higher = more signal.
The target in experiment [17] is Epidermal growth factor receptor (Homo sapiens) (UniProt P00533). Kind of experiment: compounds binding epidermal growth factor receptor – biochemical, small-molecule microarray, 635 nm fluorescence, primary screen (AID 1104).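 Note: score merges 667 nm emission intensity with spot signal to noise over triplicate slides.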 To be noted: EGFR binding, higher = more signal.
Experiment [18] has as its target Follistatin-related protein 3 (Homo sapiens) (UniProt O95633). Kind of experiment: compounds binding follistatin-related protein 3 – biochemical, small-molecule microarray, 635 nm fluorescence, primary screen (AID 1105).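 Note: score merges emission near 667 nm and signal to noise per printed spot across three slides.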 To be noted: FSTL3 binding, higher = more signal.
Experiment [19] has as its target Dickkopf-related protein 1 (Homo sapiens) (UniProt O94907). Kind of experiment: small molecules binding DKK1 protein – biochemical, small-molecule microarray, 635 nm fluorescence scan, primary screen (AID 1106).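 Note: score merges emission near 667 nm with signal to noise over three replicate slides.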 As to conditions: higher = more signal.
For experiment [20], the system named is Inhibin beta A chain (activin A). Kind of experiment: small molecules binding activin A – biochemical, small-molecule microarray, 635 nm fluorescence scan, primary screen (AID 1107).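 Note: mouse activin A protein probed at 4.33 µg/mL on printed slides; score merges bound-protein fluorescence near 667 nm with spot signal-to-noise.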 As to conditions: INHBA, higher = more signal.

The structures appear in SMILES notation. Active and inactive are the calls of the source.

Sequence of Follistatin-related protein 3 (Homo sapiens) (O95633 whole entry, looked up): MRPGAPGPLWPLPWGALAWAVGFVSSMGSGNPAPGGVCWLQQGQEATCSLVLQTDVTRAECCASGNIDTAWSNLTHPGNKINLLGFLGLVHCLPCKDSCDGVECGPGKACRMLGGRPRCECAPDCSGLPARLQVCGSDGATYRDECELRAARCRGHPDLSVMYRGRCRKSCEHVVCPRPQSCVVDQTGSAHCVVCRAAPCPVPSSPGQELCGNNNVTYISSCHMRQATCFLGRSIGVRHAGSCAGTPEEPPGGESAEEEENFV
Sequence of Epidermal growth factor receptor (Homo sapiens) (P00533 whole entry, looked up): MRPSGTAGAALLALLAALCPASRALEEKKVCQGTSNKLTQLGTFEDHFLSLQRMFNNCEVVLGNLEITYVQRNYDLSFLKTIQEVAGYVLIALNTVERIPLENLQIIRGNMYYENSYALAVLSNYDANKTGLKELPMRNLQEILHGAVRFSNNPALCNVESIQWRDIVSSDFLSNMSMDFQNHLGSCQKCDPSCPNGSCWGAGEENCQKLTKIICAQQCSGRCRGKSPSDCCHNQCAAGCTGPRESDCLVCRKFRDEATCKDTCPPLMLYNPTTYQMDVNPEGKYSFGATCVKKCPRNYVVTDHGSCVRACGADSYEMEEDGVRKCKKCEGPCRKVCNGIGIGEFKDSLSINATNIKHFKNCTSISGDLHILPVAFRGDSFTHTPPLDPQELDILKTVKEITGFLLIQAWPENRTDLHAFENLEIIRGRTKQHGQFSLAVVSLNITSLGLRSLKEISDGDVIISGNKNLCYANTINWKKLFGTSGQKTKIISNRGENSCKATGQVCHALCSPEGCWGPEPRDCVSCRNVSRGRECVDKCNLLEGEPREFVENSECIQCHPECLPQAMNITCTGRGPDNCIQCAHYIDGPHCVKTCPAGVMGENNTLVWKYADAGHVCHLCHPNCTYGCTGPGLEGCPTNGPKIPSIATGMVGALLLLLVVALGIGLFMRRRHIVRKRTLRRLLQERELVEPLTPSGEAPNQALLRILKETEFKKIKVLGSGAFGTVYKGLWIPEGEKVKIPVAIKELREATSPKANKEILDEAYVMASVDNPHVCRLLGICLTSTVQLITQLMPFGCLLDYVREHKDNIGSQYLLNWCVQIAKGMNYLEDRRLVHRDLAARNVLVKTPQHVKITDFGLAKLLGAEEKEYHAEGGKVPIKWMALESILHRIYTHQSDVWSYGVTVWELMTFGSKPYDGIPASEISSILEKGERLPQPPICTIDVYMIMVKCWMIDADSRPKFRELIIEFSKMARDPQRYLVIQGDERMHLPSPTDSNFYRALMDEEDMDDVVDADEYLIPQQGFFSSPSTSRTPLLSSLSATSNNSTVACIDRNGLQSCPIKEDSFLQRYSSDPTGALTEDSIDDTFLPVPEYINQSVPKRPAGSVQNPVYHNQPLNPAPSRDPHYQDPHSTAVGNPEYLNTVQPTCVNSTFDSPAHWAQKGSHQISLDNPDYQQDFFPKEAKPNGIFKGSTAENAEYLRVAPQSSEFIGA
Sequence of Dickkopf-related protein 1 (Homo sapiens) (O94907 whole entry, looked up): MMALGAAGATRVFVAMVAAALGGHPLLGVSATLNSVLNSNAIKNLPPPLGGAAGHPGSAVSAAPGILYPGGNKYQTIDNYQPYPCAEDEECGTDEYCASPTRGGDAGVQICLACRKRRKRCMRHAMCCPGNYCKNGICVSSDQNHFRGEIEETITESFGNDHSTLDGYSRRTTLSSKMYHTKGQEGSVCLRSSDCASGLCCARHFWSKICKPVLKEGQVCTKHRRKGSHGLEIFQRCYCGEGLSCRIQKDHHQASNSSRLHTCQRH
Sequence of Torsin-1A-interacting protein 2 (Homo sapiens) (Q8NFQ8 whole entry, looked up): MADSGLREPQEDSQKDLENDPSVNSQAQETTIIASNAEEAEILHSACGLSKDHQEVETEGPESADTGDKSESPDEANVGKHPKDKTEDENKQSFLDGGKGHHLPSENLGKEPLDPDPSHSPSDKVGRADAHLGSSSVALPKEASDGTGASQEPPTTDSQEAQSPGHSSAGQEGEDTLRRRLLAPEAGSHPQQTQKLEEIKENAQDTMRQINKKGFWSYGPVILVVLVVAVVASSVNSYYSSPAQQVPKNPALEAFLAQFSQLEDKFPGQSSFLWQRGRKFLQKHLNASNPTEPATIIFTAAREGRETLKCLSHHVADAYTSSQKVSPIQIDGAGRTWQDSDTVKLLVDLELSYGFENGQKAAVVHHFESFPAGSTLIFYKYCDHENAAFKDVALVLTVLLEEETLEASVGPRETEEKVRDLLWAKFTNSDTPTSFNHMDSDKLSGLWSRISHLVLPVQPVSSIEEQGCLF
Sequence of Fibroblast growth factor 10 (Homo sapiens) (O15520 whole entry, looked up): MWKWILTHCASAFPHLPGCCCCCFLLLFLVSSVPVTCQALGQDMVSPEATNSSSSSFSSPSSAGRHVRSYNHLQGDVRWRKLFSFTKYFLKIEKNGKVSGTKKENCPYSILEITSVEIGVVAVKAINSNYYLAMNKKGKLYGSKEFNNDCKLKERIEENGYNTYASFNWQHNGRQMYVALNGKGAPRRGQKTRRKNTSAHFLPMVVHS
Sequence of Neurogenic locus notch homolog protein 3 (Homo sapiens) (Q9UM47 whole entry, looked up): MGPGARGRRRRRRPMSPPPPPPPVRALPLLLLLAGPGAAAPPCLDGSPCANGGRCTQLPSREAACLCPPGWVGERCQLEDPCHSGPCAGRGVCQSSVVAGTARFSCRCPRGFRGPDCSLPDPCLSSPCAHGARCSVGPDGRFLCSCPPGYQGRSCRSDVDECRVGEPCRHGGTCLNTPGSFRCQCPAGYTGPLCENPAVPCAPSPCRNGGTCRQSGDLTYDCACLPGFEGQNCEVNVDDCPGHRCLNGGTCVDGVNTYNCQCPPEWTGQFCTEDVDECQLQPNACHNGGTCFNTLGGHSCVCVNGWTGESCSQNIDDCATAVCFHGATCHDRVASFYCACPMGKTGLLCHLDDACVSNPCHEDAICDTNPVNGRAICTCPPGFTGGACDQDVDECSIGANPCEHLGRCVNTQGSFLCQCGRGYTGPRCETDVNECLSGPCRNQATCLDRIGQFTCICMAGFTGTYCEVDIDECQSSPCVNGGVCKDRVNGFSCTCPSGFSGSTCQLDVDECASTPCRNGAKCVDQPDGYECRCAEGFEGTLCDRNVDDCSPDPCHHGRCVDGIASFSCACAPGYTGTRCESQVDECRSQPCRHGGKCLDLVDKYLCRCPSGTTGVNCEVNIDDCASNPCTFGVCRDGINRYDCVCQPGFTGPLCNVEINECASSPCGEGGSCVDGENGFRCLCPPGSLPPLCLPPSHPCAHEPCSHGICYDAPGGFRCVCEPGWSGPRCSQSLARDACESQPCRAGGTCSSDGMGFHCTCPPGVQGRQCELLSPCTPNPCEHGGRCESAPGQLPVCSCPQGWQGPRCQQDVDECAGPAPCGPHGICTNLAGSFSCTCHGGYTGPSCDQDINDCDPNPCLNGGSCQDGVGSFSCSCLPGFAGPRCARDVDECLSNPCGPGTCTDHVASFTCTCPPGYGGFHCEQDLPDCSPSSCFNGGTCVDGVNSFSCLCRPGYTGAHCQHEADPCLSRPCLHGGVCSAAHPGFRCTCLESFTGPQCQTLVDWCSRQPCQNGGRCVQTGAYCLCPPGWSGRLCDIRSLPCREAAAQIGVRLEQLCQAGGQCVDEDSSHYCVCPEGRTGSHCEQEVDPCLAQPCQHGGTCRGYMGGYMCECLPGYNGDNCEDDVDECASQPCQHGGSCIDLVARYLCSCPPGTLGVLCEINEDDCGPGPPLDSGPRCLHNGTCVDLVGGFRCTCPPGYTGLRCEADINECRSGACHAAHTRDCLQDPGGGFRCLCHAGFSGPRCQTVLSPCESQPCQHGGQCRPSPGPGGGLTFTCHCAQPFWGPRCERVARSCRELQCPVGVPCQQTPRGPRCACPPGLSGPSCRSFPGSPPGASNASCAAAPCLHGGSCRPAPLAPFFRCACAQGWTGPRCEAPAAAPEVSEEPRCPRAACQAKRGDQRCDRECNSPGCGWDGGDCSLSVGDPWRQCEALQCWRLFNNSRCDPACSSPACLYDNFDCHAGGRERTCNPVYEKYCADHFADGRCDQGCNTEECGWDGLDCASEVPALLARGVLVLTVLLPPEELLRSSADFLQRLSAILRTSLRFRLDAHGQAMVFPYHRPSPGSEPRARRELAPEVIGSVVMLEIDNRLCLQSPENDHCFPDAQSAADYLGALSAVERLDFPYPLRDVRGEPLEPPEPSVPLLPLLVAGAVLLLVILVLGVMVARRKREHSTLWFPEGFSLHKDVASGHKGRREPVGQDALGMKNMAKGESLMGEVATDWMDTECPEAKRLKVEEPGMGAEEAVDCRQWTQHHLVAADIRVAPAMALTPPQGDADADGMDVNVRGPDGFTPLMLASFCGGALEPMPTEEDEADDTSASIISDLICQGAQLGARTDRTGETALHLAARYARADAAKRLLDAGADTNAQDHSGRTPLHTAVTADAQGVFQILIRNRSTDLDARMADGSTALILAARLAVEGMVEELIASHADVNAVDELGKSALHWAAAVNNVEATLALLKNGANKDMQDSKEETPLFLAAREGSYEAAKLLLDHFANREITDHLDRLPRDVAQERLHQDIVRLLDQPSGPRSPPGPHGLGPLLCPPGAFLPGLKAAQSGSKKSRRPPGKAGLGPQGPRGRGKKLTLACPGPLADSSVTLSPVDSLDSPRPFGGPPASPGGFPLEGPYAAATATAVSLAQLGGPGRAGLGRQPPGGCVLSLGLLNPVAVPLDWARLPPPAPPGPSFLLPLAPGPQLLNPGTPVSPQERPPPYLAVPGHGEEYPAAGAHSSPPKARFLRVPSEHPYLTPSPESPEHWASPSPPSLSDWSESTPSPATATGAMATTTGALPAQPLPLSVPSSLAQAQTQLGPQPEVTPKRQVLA

With `COC(=O)[C@@H]1CC[C@H](C)[C@@H](c2ccc(C)cc2)N1C(=O)c1ccc(C=NO[C@H](C)c2cn([C@@H]3COC[C@H]3O)nn2)cc1`, the composite z-score in [1] is 1.12; in experiment [5], 2.06; in [7], -0.138; in experiment [8] it was 0.258; in experiment [9], 1.09; in experiment [10] it was 0.212. For the same compound, the composite z-score in experiment [11] is 0.266; in experiment [12], -0.132; in experiment [13], -0.369; in [15], 0.718; in [16], 0.891; in experiment [17], 0.67. Besides, the composite z-score in [18] was 0.66; in [19] it was 0.831; in experiment [20], -1.14. In addition, the z-score in experiment [2] was 0.524 (inactive); in experiment [3], -0.0358 (inactive); in experiment [4], 0.726 (inactive); in experiment [6], 1.67 (inactive); in [14] it was 0.0134 (inactive).
Regarding `C#CCCCON=C1C[C@@H](O)[C@@H](O)[C@@H]2[C@@H]3C(=O)N(CC)C(=O)[C@@H]3CC[C@@H]12`, the composite z-score was 0.677 in [1]; 0.187 in [5]; -0.0478 in experiment [7]; 0.167 in [8]; 0.426 in experiment [9]; -0.0972 in [10]. The composite z-score in experiment [11] was 0.254; in experiment [12], -0.129; in [13] it was -0.697; in experiment [15], 1.18; in experiment [16], 0.545; in [17], 0.631. Further, the composite z-score in [18] was 0.496; in experiment [19] it was 0.628; in experiment [20], -0.236. The z-score is -0.0246 (inactive) in [2]; 0.267 (inactive) in [3]; 1.25 (inactive) in experiment [4]; 0.439 (inactive) in experiment [6]; 0.401 (inactive) in experiment [14].
As for `O=C1C[C@@H](O)[C@@H](O)[C@@H]2[C@@H]3C(=O)N(C[C@@H]4CCCO4)C(=O)[C@@H]3CC[C@@H]12`, the composite z-score in [1] is 0.282; in experiment [5], 1.17; in [7], -0.0708; in experiment [8], 0.658; in experiment [9], 0.472; in experiment [10] it was 0.091. Besides, the composite z-score in [11] was 0.495; in experiment [12], -0.185; in [13] it was -0.7; in [15], 0.612; in [16], 0.718; in experiment [17], 0.573. For the same compound, the composite z-score is 0.761 in experiment [18], 0.823 in experiment [19] and -0.0076 in experiment [20]. Besides, the z-score in experiment [2] is -0.217 (inactive); in experiment [3], -0.519 (inactive); in experiment [4], -0.404 (inactive); in experiment [6], 0.48 (inactive); in [14], -0.0639 (inactive).
Consider `CC(C)=CCCC(C)=CCON=C1C[C@@H](O)[C@@H](O)[C@@H]2[C@@H]3C(=O)N(c4ccc(F)cc4F)C(=O)[C@@H]3CC[C@H]12`, for which the composite z-score in [1] is 1.54; in experiment [5], 2.05; in [7], -0.0413; in experiment [8], 0.819; in experiment [9], 1.09; in experiment [10], -0.0372. Also, the composite z-score in experiment [11] was 0.176; in [12] it was -0.016; in experiment [13] it was -0.428; in experiment [15] it was 0.0906; in [16], 0.349; in experiment [17] it was 0.531. For the same compound, the composite z-score was 1.08 in experiment [18], 0.612 in [19] and 0.342 in experiment [20]. Further, the z-score in [2] is -0.912 (inactive); in experiment [3], -0.964 (inactive); in [4], -1.53 (inactive); in experiment [6] it was -0.159 (inactive); in experiment [14], -0.956 (inactive).
`CCC1=NOC(CCC2CC(OC(=O)NCc3cccc4c3OCO4)CC3(CCCC(COC(=O)NCCc4ccccc4OC)O3)O2)C1` (stereo not given): the composite z-score was 1.26 in [1]; 2.38 in experiment [5]; -0.099 in [7]; 0.079 in [8]; 0.53 in experiment [9]; -0.0424 in experiment [10]. Moreover, the composite z-score in [11] was 1.09; in experiment [12] it was -0.16; in [13], -0.0595; in experiment [15], 0.709; in [16], 0.391; in [17] it was 0.0007. Besides, the composite z-score in experiment [18] stood at 0.192; in experiment [19], 0.859; in [20], 0.312. Further, the z-score in [2] is -0.873 (inactive); in [3], 0.168 (inactive); in experiment [4], 0.327 (inactive); in [6], 1.11 (inactive); in [14], 0.0991 (inactive).
